Only some compounds are listed: those with a hit (about 19% of all), similar ones and a draw of the others.
DT40 TDP1 no CPT = qHTS for Inhibitors of human tyrosyl-DNA phosphodiesterase 1 (TDP1): qHTS in cells in absence of CPT | AID 686978, 2013 | DT40 Tdp1-/- hTDP1 cells, no CPT, ATP luminescence, 48 h | Potency, µM (highest dose often 46.2 µM), inactives show top-dose activity change, negative = growth inhibition, usual class: inhibitors | actives 15% (n = 420,000); further: potency means the concentration at half of the fitted maximal effect; nearly all actives have a fitted effect of over 55% in size
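A cellular qHTS used chicken DT40 cells lacking endogenous Tdp1 but carrying stably transfected human TDP1. Compounds were applied without camptothecin, and cell growth kinetics were judged by ATP-dependent luminescence after ≥48 hr.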
TDP1 cell CPT = growth inhibition of DT40 Tdp1-/-;hTDP1 cells with camptothecin (screen for TDP1 inhibitors). chicken DT40 Tdp1-/-;hTDP1 cells + 20 nM CPT, ATP luminescence, 48 h. Potency, µM (highest dose often 46.2 µM), for the others: at the highest dose activity change, negative = growth inhibition, most hits filed as inhibitors. actives 12% (n = 420,000). AID 686979; further: potency means the concentration at half of the fitted maximal effect; nearly all actives have a fitted effect of over 55% in size
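Cell growth measured by CellTiter-Glo luminescence after a minimum 48 h, 37 C compound exposure with 20 nM CPT in Tdp1-knockout DT40 cells stably expressing hTDP1, seeded 400/well; qHTS titration format.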
IL-1B inflam inh = blocks inflammasome-driven IL-1 beta release; THP-1 LPS/ATP IL-1B secretion, AlphaLISA, 16 h; active compounds read low; activity change, % at 57.5 µM; AID 743279; actives 4.7% (n = 360,000); in the data active means activity change below about -50%; inconclusive means mostly about -30% to -49%
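THP-1 cells pretreated 1 hr with compounds (up to 57.5 uM final), then stimulated with LPS (250 ng/mL final) plus ATP (1.25 mM final); secreted IL-1B measured by AlphaLISA after 16 hr, decreased signal indicating inhibition.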
HT1080-NT tox = kills 2HG-producing HT-1080-NT fibrosarcoma cells | HT-1080-NT fibrosarcoma viability, CellTiter-Glo ATP luminescence, 48 h | Potency, µM (doses to about 46.1 µM), inactives show at the highest dose activity, negative = less viability, usual class: cytotoxic | actives 1.6% (n = 360,000);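 further: NT is the 2HG producing partner of a matched IDH1 knockdown line; potency means the concentration at half of the fitted maximal effect; 0% = DMSO-treated cells and -100% = media-only wells without cells; nearly all actives have a fitted effect of over 55% in size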
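Viability of the 2HG-overproducing fibrosarcoma line after 48 hours of compound exposure at 37 degrees C was determined by luminescence with CellTiter-Glo, and concentration-effect curves were then fitted and categorized.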
HT1080 IDH1KD tx = toxicity to HT-1080 IDH1 knockdown cells (counter line) | HT-1080 IDH1 knockdown viability, ATP luminescence, 48 h | Potency, µM (top dose mostly 46.1 µM), inactives show at the top dose activity, negative = toxicity, usual class: cytotoxic | actives 2% (n = 360,000) | AID 686971;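 further: potency means the concentration at half of the fitted maximal effect; 0% = DMSO wells and -100% = cell-free medium wells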
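HT-1080-IDH1KD cells (IDH1 knocked down), 750/well in RPMI with 5% FBS, treated with compound 48 h at 37 degrees C. Viability by CellTiter-Glo luminescence, normalised to DMSO and no-cell wells; concentration-response curves classed.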
Active calls of the source: *; ? = inconclusive; . = no result shown; [ ] = another dose, or the depositor's remark. Unless noted, the call rests on the fitted dose curve; in most records, active means well fitted curve in the direction sought with a large enough effect; inconclusive means small, poorly fitted or top-dose-only effect, or another doubt; inactive means no such curve, though single readings can be large; an effect the other way counts as inactive or inconclusive. Unless noted, on the % scale 0 is the no-effect control and ±100 the full control effect.

SMILES	DT40 TDP1 no CPT	TDP1 cell CPT	IL-1B inflam inh	HT1080-NT tox	HT1080 IDH1KD tx
c1ccc(Cn2nnnc2C(c2cccnc2)N2CCN(c3ccccc3)CC2)cc1 (stereo unspecified)	23µM*	21µM*	-2	-25%	-1%[9.24 µM]
COc1cc(CN2C[C@@H](CO)O[C@@H](n3cnc4c(NCc5ccc(F)cc5)ncnc43)C2)cc(OC)c1OC	?	16µM*	-69*	7%	2%
CC(=O)CC1c2cc(F)ccc2C=C(c2ccsc2)N1c1ccc(-c2ccc(C(N)=O)cc2)cc1 (stereo unspecified)	?	?	-3	?	?
Cc1ccc(S(=O)(=O)CC(=O)N2CCN(c3ccc([N+](=O)[O-])cc3)CC2)cc1	?	13µM*	-21	-24%	-20%
COc1ccc(OC)c(N(CC(=O)Nc2cccnc2)S(=O)(=O)c2ccccc2)c1	?	?	73	6.5µM*	3.3µM*
Cc1cccc(N2CCN(c3ccc4cc(S(=O)(=O)N5CCCCC5)ccc4n3)CC2)c1C	12µM*	12µM*	43	3%	15%
CCOC(=O)c1ccccc1NC(=O)c1cc2c(=O)oc3ccc(C)cc3c2s1	0%	1%	.	.	.
Cc1ccccc1-c1nc(S(=O)(=O)c2ccc(Cl)cc2)c(NCCN2CCOCC2)o1	?	?	-52*	-3%	?
COc1ccc(-n2c(CN3CCN(c4ccc(F)cc4)CC3)nc3ccc([N+](=O)[O-])cc3c2=O)c(OC)c1	?	?	21	0%	6%
COc1cccc2c1OC1(C)CC2NC(=O)N1c1cccc(C(=O)N2CCN(c3ccccn3)CC2)c1 (stereo unspecified)	?	-3%	-15	5%	-1%
CCN(CC)CCN(C(=O)CCS(=O)(=O)c1ccccc1)c1nc2cc3c(cc2s1)OCO3	12µM*	8.2µM*	?	-23%	?
COc1cccc(-c2ccc(C3=CC(=O)CC(C)(C)C3=O)cc2)c1OC	21µM*	?	-4	2%	-1%
COc1ccccc1/C=C1\SC(=S)N(CCC(=O)NCCc2ccc(O)cc2)C1=O	16µM*	?	-82*	?	?
COc1ccc(C(=O)NCCc2cc3c(OC)ccc(OC)c3[nH]c2=O)cc1OC	?	?	-1	?	-26%
CCOC(=O)N1CCN(Cc2nc3cc(NC(C)=O)ccc3n2CC)CC1	-1%	-8%	-12	0%	1%
Cn1cc(CN2CCCC(C(=O)Nc3cccc(-n4cccn4)c3)C2)cn1 (stereo unspecified)	26%	1%	3	-7%	0%
O=C(Nc1ccccc1Oc1cccnc1)C1CCCN(Cc2cccc(Cl)c2)C1 (stereo unspecified)	-16%	-30%	-9	-12%	-5%
CCOc1ccc(S(=O)(=O)N(C)c2ccc(OCC(=O)NCC3CCCCC3)cc2)cc1	21µM*	16µM*	?	-2%	-7%
O=C(N/C(=C/c1cccc(Br)c1)C(=O)N1CCOCC1)c1ccco1	1%	-2%	-14	11%	9%
O=C(O)c1nn(CC(=O)N(C2CCCCC2)C2CCCCC2)c(=O)c2ccccc12	-1%	0%	14	2%	21%
O=C(/C=C/c1ccc(OCCCF)cc1)N1CCN(Cc2ccccc2)CC1	?	1%	-53*	0%	-17%
CN(C)c1ccc(C(=O)NCC(c2cccs2)N2CCOCC2)cc1 (stereo unspecified)	-19%	-5%	-26	5%	3%
O=C(COc1ccccc1)NCCc1cn2ccsc2n1	1%	-9%	6	-4%	7%
CC(=O)Nc1cc(C(=O)NCc2ccc(C)cc2)ccc1S(=O)(=O)c1ccc(Cl)cc1	16µM*	?	.	.	.
CN(C(=O)/C=C/c1ccccc1)C1CCS(=O)(=O)C1 (stereo unspecified)	3%	-4%	10	2%	0%
SMILES	DT40 TDP1 no CPT	TDP1 cell CPT	IL-1B inflam inh	HT1080-NT tox	HT1080 IDH1KD tx
COc1cccc(Cn2cnc(-c3ccccc3OC)c2-c2ccco2)c1	18µM*	18µM*	0	-30%	-16%
COc1ccc(NC(=O)CSC2=Nc3ccccc3C3=NC(CCC(=O)NCCc4ccccc4)C(=O)N23)cc1 (stereo unspecified)	-21%	-10%	.	.	.
O=C(NCC(=O)N1CCCCCCC1)c1ccc(Br)o1	-1%	0%	-2	-3%	14%
CCC1(C)Cc2ccccc2/C(=C/C(=O)N2CCCCC2)N1 (stereo unspecified)	21µM*	18µM*	-11	-13%	-14%
CC(C)(C)NC(=S)Nc1ccc(Br)cc1	?	?	1	5%	1%
C[C@H](c1ccccc1)N1C[C@@H](COCc2ccccc2)Oc2cc(N3CCC[C@H]3CO)ccc2S1(=O)=O	18µM*	?	-14	?	?
COc1ccc2c(c1)CCC(C)N2C(=O)C(=O)c1c[nH]c2ccccc12 (stereo unspecified)	?	21µM*	83	?	3%
Cc1ccc(O)c(/C=N/NC(=O)c2[nH]ncc2Br)c1	15µM*	-9%	-10	2%	-29%
COc1ccccc1NC(=O)c1sc2nc(C)c(C(=O)Nc3ccc(C)cc3C)c(-c3cccs3)c2c1N	-7%	-2%	.	.	.
CCN1CCN(c2ccc(Cl)cc2NC(=O)c2ccc(-n3nc(C)cc3C)cc2)CC1	?	21µM*	-64*	?	?
O=C(Cc1ccccc1F)Nc1nc(-c2ccc(F)c(F)c2)cs1	2.1µM*	5.2µM*	-90*	?	?
COC(=O)c1ccc(OC)c(CN2CCCN(Cc3cc(C)ccc3C)S2(=O)=O)c1	?	?	33	0%	-2%
COc1ccc(CCN(C)C(=O)c2ccc(C)c(S(=O)(=O)N3CCCCC3)c2)cc1OC	?	-29%	?	0%	6%
O=C(CN1CCN(S(=O)(=O)N2CCCCC2)CC1)Nc1ccc(Cl)c(Cl)c1	23µM*	?	-77*	-21%	?
CC(=O)c1c(C)nn(CC(O)COc2ccc3c(c2)CCC3)c1C (stereo unspecified)	16µM*	?	?	?	-13%
CCC(C)(C)n1nnnc1C(c1ccccc1F)N1CCN(C(=O)c2ccco2)CC1 (stereo unspecified)	-4%	3%	5	7%	6%
COC(C[C@@H](O)[C@H](C)[C@@H](O)COCc1ccccc1)OC	-18%	-9%	1	8%	8%
Cc1cccc2sc(N(Cc3cccnc3)C(=O)CCS(=O)(=O)c3ccccc3)nc12	3.3µM*	2.9µM*	.	.	.
Cc1sc2ncnc(NCCCn3ccnc3)c2c1C	-17%	-4%	7	3%	-2%
COc1ccc(C)cc1NC(=O)CN(C)C1CCCCC1	?	?	24	-15%	-15%
O=C(NCC(c1cccs1)N1CCOCC1)c1ccccc1NS(=O)(=O)c1ccc(Cl)cc1 (stereo unspecified)	?	?	0	?	-30%
O=C(Nc1ccccc1N1CCOCC1)c1ccc(N2CCOCC2)c([N+](=O)[O-])c1	?	?	-18	?	10%
